# Data from PubChem BioAssay (NCATS).
# Results filed as inconclusive are left out. A call without a number means that no potency is given here. Calls of active or inactive are those of the source. Unless noted, calls come from the whole dose curve; as a rule, active = well fitted curve in the direction sought with a large enough effect; inconclusive = small, poorly fitted or top-dose-only effect, or another doubt; inactive = no such curve, though single readings can be large; an effect the other way counts as inactive or inconclusive.
# Key:
# [1] = Validation of Assay for Modulators of Lamin A Splicing (AID 1459; active = well fitted curve in the direction sought with a large enough effect in the signal ratio; the % refers to the signal ratio;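 note: cells exposed to compound for two days before reading; ratio rise marks activators and ratio drop marks inhibitors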)
# Method in brief: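 S3 HeLa stably expressing lamin A-EGFP splicing minigene and DsRed2, 600 cells/well in Opti-MEM with 2% FBS, treated 48 h at 37C; laser-scanning cytometry gives GFP/RFP total intensity ratio; ancitabine positive control, 0.5% DMSO vehicle.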
# [2] = qHTS Assay for Lipid Storage Modulators (AID 1519; calls by dose curve); conditions: Drosophila S3 cells, BODIPY lipid droplet/cell ratio, laser cytometry, cells loaded with oleic acid; for activity change, negative = inhibition: at 57.5 µM (top of the series)
# Method in brief: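 Cells seeded at 5,000 per well were treated with compounds over a concentration series and loaded with oleic acid (400 uM, as added). Lipid droplet fluorescence (488 nm excitation, 500-530 nm channel) was read by laser-scanning cytometry and normalized to 20 uM Triacsin C.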
# [3] = biological target: DNA repair nuclease/redox regulator APEX1 (Homo sapiens) (UniProt P27695); assay: qHTS Validation Assay for Inhibitors of the Human Apurinic/apyrimidinic Endonuclease 1 (APE1) (AID 1705;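 note: TAMRA fluorescence gain over two minutes as APE1 cuts a quenched THF abasic duplex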)
# Method in brief: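 Fluorogenic double-stranded THF abasic-site substrate (5'-TAMRA/3'-BHQ-2), 50 nM final. Enzyme preincubated with compound 15 min at room temperature, then substrate added. Kinetic fluorescence (ex 525/em 598 nm) read three times at 60 s intervals; activity taken as third-minus-first read difference.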
# [4] = Counterscreen for APE1 Inhibitors: Fluorescent Dye Displacement Validation Assay (AID 1707)
# Method in brief: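 Assay buffer: Tris-HCl pH7.5 with 50mM NaCl, 2 mM MgCl2, 0.01% Tween-20. Dye 250 nM, duplex 50 nM final. Readout: decrease in ThO endpoint fluorescence, 480 nm excitation, 540 nm emission.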
# [5] = biological target: Endonuclease 4 (Escherichia coli (strain K12)) (UniProt P0A6C1); assay: Counterscreen for APE1 Inhibitors: qHTS Validation Assay for Inhibitors of Endonuclease IV (AID 1708)
# Method in brief: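 Enzymatic AP-site incision assay using a double-stranded THF substrate labelled with TAMRA and BHQ-2; released fluorescence signals activity. Enzyme 2 nM, substrate 50 nM, 15 min compound preincubation.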
# [6] = qHTS for differential inhibitors of proliferation of Plasmodium falciparum line 3D7 (AID 1876); note: potency is the fitted concentration of half-maximal effect
# [7] = qHTS for differential inhibitors of proliferation of Plasmodium falciparum line D10 (AID 1877);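 note: parasites grown with compound for 72 h before DNA staining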; note: potency is the fitted concentration of half-maximal effect
# [8] = qHTS for differential inhibitors of proliferation of Plasmodium falciparum line Dd2 (AID 1882); conditions: Potency: Plasmodium falciparum Dd2 proliferation inhibition; note: nearly all actives have a fitted effect of over 65% in size; note: potency is the fitted concentration of half-maximal effect;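 for activity change, negative = inhibition: compound exposure of 72 h on infected erythrocytes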
# Method in brief: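 SYBR Green I DNA fluorescence read-out, ex 485/em 535 nm. Signals were normalized to 0.29 uM artemisinin and DMSO wells, then corrected using vehicle-only plates flanking each stack. Parasite growth ran 72 h in erythrocytes before lysis.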
# [9] = biological target: Ferritin light chain (Equus caballus) (UniProt P02791); assay: qHTS Validation Assay for Identification of Novel General Anesthetics (AID 2323)
# Method in brief: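 Horse-spleen apoferritin (10 uM) in PBS with 50% saturated 1-aminoanthracene; compounds pin-transferred, 10 min at room temperature. Fluorescence read at 380/535 nm, normalized to free 1-AMA and 1-AMA/apoferritin values; four-parameter Hill fit.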
# [10] = biological target: ATP-dependent DNA helicase Q1 (Homo sapiens) (UniProt P46063); assay: qHTS Validation Assay for Inhibitors of RecQ-Like Dna Helicase 1 (RECQ1) (AID 2353)
# Method in brief: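 50 nM RECQ1T1 preincubated 15 min with compound in Tris pH 8.0 buffer with MgCl2, DTT, Tween-20 and 2.5 ug/ml poly(dI-dC); started with 200 nM TAMRA/BHQ-2 forked duplex and 2 mM ATP. Unwinding read as fluorescence (525/598 nm), two reads 2 h apart.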
# [11] = Validation screen for small molecules that induce DNA re-replication in MCF 10A normal breast cells (AID 463097); note: nearly all actives have a fitted effect of over 60% in size
# Method in brief: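 MCF 10A cells exposed to compound 48 hr at 37 C, 5% CO2, then Hoechst-stained 40 min. Laser-scanning imaging of nuclear DNA content (405 nm ex, 500-530 nm em); re-replication scored as rise in nuclei with elevated fluorescence intensity.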
# [12] = Quantitative high throughput screen for delayed death inhibitors of the malarial parasite plastid, 96 hour incubation (AID 488745); note: nearly all actives have a fitted effect of over 70% in size; note: potency is the fitted concentration of half-maximal effect;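 for activity change, negative = inhibition: luciferase-expressing P. falciparum in erythrocytes at 2% hematocrit and 0.1% parasitemia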
# Method in brief: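 Growth of reporter-bearing P. falciparum in red cells is measured after 96 h with compound, covering two erythrocytic cycles. Luminescence from the integrated luciferase serves as the growth signal.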
# [13] = Quantitative high throughput screen for delayed death inhibitors of the malarial parasite plastid, 48 hour incubation (AID 488752); note: nearly all actives have a fitted effect of over 65% in size; note: potency is the fitted concentration of half-maximal effect
# Method in brief: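 One parasite generation (48 h, 37 C, 5% CO2) of luciferase-reporter P. falciparum in erythrocytes is run with test compound; decreased luminescence indicates inhibited growth.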
# [14] = biological target: M-phase phosphoprotein 8 (Homo sapiens) (UniProt Q99549); assay: qHTS Validation Assay for Inhibitors for MPP8 Chromodomain Interactions with Methylated Histone Tails (AID 488949); note: nearly all actives have a fitted effect of over 55% in size; note: potency is the fitted concentration of half-maximal effect; for activity change, negative = inhibition: top concentration of the series differs between compounds
# Method in brief: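 MPP8 (50 nM) was pre-bound to 50 nM biotinylated H3(1-18)K9me3 peptide in PBS pH 7.4 with 0.01% Tween-20. Compounds were then added for 30 min at room temperature, and complex disruption was read by AlphaScreen with streptavidin donor and nickel-chelate acceptor beads.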
# [15] = biological target: Transient receptor potential cation channel subfamily V member 1 (Homo sapiens) (UniProt Q8NER1); assay: HTS Assay for Compounds that Act as Enhancers of the Vanilloid Receptor 1 (AID 488979)
# Method in brief: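 Calcium influx kinetics via Fluo-8 (480/520 nm) in TRPV1-expressing cells, 2000/well cultured overnight at 35.5C. Compound-alone read 3 min (agonist phase), followed by EC20 capsaicin challenge for 2 min (enhancer phase).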
# [16] = biological target: Thyrotropin receptor (Homo sapiens) (UniProt P16473); assay: qHTS Assay for Antagonists of the Thyroid Stimulating Hormone Receptor (AID 488980)
# Method in brief: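 TSHR-transfected HEK293 cells (2000/well) in HEPES-buffered HBSS with 70 uM RO 20-1724 were stimulated with 4 nM TSH (EC80, final) in the presence of compound. cAMP was measured by HTRF competition after lysis and 30 min at RT.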
# [17] = biological target: Thyrotropin-releasing hormone receptor (Homo sapiens) (UniProt P34981); assay: qHTS for Small Molecule Agonists and Allosteric Enhancers of Human TRH Receptor: Validation Screen for Agonists (AID 493127;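 active = calcium activation more than 3 SD above the typical response in the agonist read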;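 note: intracellular calcium rise by fluo-8 fluorescence before TRH EC20 addition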); conditions: TRH receptor agonist cell assay; at 2 µM; stronger effect = higher value
# Method in brief: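 Gq-coupled calcium mobilization in TRHR cells after compound addition, monitored kinetically with fluo-8 dye on an FDSS reader.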
# [18] = biological target: Galactokinase (Homo sapiens) (UniProt P51570); assay: qHTS Validation Assay for Inhibitors of Human Galactokinase (GALK) (AID 493189)
# Method in brief: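 GALK (5 nM) with 35 uM ATP and 100 uM galactose in HEPES pH 8.0 with MgCl2, NaCl, DTT and BSA. Reaction ran 1 h at room temperature. Residual ATP read by Kinase-Glo Plus luminescence.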
# [19] = biological target: Voltage-gated inwardly rectifying potassium channel KCNH2 (Homo sapiens) (UniProt Q12809); assay: qHTS Assay for Small Molecule Inhibitors of the Human hERG Channel Activity (AID 588834);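 note: lower thallium flux fluorescence means stronger hERG block; nearly all actives have a fitted effect of over 50% in size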; note: potency is the fitted concentration of half-maximal effect; for activity change, negative = inhibition: top concentration of the series differs between compounds
# Method in brief: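 U2OS cells BacMam-transduced with hERG, 2000 cells/well, compound ~10 min at 37 °C before stimulation buffer. FluxOR thallium flux fluorescence read kinetically on FDSS; decrease indicates block; AC50 from Hill fits.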
# [20] = qHTS for differential inhibitors of proliferation of Plasmodium falciparum line HB3 (AID 1886); conditions: Potency: Plasmodium falciparum HB3 proliferation inhibition;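 note: parasites grown with compound for 72 h before SYBR Green readout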; note: potency is the fitted concentration of half-maximal effect
# [21] = measured here: cell count channel max response
# [22] = measured here: lipid channel max response
# Sequence of Transient receptor potential cation channel subfamily V member 1 (Homo sapiens) (Q8NER1 whole entry, looked up): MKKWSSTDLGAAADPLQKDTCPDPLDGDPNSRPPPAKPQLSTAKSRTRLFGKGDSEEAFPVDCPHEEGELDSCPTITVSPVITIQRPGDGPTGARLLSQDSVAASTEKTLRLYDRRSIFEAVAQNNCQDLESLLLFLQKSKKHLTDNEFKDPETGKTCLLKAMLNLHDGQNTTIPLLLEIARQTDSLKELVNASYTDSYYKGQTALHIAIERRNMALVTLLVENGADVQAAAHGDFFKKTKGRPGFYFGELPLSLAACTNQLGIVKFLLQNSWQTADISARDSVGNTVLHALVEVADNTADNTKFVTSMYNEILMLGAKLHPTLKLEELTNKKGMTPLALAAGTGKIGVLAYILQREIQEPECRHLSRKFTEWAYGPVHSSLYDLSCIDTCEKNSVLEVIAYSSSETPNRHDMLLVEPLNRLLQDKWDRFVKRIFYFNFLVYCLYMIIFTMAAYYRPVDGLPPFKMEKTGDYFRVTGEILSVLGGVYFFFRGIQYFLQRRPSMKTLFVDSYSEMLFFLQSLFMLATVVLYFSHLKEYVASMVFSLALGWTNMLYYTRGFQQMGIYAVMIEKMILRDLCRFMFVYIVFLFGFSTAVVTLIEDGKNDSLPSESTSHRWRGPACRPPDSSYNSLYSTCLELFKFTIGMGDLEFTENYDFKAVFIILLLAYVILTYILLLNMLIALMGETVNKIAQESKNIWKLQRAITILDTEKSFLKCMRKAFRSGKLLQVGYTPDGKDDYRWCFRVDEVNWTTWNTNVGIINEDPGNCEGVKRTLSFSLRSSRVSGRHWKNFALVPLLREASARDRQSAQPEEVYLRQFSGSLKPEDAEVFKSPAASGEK
# Sequence of Galactokinase (Homo sapiens) (P51570 whole entry, looked up): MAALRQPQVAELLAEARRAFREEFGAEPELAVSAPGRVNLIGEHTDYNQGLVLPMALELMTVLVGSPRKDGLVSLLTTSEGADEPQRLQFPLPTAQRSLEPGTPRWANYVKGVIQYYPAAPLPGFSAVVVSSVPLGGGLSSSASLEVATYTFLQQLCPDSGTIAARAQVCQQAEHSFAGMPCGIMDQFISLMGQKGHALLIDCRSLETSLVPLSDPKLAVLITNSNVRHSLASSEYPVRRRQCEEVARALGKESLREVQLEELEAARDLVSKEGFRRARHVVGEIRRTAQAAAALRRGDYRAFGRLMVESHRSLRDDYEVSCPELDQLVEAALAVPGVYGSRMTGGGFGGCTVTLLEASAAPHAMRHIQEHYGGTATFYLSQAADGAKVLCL
# Sequence of DNA repair nuclease/redox regulator APEX1 (Homo sapiens) (P27695 whole entry, looked up): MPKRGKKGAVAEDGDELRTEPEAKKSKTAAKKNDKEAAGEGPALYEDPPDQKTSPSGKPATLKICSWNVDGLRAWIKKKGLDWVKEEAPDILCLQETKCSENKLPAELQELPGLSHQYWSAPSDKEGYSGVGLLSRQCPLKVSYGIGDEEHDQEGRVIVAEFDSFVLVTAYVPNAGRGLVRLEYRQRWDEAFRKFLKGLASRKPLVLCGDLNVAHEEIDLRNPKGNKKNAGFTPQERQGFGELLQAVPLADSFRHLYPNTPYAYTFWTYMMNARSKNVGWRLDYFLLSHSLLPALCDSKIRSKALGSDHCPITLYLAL
# Sequence of Thyrotropin-releasing hormone receptor (Homo sapiens) (P34981 whole entry, looked up): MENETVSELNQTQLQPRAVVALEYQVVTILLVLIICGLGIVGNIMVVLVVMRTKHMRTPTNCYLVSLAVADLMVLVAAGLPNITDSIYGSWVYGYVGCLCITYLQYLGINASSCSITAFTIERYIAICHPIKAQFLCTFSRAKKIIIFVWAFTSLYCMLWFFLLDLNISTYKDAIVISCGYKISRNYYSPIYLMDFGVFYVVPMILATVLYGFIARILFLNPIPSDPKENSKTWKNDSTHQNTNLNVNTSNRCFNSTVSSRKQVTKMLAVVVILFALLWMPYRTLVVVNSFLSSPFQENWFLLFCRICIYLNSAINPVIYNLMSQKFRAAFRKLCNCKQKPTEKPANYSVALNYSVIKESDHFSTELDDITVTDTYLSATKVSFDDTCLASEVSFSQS
# Sequence of Thyrotropin receptor (Homo sapiens) (P16473 whole entry, looked up): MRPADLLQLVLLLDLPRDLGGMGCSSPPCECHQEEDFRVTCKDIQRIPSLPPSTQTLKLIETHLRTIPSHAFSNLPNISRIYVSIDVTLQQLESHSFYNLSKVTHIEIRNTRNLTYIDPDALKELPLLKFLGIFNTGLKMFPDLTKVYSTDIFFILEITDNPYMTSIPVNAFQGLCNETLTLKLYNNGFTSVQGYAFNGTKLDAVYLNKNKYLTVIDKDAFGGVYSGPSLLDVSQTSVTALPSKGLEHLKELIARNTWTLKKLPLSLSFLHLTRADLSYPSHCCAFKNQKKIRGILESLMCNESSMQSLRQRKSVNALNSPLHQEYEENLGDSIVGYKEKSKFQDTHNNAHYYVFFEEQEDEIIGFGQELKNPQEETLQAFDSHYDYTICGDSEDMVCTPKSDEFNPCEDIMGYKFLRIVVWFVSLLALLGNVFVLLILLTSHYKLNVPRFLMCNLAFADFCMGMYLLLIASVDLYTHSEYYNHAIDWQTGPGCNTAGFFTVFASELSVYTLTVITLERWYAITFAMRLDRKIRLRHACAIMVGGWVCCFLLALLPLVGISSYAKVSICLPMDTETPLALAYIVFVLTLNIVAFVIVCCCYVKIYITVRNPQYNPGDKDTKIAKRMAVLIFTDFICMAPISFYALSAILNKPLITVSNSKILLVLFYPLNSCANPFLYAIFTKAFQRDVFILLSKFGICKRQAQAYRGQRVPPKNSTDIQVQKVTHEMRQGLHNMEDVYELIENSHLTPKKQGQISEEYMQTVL
# Sequence of ATP-dependent DNA helicase Q1 (Homo sapiens) (P46063 whole entry, looked up): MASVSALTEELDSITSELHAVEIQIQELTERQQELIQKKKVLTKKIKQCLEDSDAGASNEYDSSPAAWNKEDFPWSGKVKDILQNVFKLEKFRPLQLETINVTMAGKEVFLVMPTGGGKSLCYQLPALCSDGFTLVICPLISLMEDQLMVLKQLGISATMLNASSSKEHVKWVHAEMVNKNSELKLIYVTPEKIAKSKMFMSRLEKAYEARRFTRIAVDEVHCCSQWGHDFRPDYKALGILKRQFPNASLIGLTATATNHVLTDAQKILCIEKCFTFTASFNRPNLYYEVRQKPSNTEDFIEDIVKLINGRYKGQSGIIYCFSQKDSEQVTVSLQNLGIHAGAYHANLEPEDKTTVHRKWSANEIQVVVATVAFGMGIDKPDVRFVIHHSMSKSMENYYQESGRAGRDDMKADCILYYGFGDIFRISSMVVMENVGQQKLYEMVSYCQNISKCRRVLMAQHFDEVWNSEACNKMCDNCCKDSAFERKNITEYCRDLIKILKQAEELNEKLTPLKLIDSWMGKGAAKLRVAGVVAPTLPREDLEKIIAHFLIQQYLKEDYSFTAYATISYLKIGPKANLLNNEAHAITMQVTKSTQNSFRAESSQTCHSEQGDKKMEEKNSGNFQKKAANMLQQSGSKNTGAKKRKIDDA
# Sequence of Ferritin light chain (Equus caballus) (P02791 2-175 limits assumed): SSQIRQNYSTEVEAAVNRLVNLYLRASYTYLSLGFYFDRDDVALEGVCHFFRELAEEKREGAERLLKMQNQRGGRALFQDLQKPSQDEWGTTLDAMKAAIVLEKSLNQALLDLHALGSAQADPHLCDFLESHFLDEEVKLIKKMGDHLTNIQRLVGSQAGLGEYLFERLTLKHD
# Sequence of M-phase phosphoprotein 8 (Homo sapiens) (Q99549 whole entry, looked up): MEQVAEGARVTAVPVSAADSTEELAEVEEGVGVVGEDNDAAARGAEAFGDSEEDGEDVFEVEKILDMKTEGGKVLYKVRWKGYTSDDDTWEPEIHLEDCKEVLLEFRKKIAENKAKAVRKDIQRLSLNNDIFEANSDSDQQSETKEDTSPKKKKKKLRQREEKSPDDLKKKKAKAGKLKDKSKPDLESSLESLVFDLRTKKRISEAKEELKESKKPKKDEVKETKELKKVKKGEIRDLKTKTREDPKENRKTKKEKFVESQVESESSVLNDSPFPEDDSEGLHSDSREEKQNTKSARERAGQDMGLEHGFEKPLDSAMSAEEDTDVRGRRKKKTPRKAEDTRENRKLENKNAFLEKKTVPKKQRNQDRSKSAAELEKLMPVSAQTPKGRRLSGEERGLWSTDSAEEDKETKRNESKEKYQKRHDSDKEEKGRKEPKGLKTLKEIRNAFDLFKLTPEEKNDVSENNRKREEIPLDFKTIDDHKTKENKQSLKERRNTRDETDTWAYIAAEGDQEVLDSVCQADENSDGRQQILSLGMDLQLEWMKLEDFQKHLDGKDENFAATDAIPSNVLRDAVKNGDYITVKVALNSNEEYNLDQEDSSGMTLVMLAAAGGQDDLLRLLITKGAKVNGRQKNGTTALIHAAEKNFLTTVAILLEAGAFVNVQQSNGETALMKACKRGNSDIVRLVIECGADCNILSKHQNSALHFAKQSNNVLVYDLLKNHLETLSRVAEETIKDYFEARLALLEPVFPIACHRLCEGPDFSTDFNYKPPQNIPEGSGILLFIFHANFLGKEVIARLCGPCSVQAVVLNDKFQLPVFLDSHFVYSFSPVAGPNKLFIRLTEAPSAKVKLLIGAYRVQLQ
compound,measurement,setting,value
N=C1Sc2ccccc2C2=NCCCN12,outcome,[1],inactive
same,"activity change, negative = inhibition",[2],-3.51% (inactive)
same,max response,[2]; [21],-6.86%
same,max response,[2]; [22],-8.77%
same,Potency,[3],inactive
same,Potency,[4],inactive
same,outcome,[5],inactive
same,Potency,[6],inactive
same,Potency,[7],inactive
same,Potency,[8],inactive
same,outcome,[9],inactive
same,Potency,[10],inactive
same,outcome,[11],inactive
same,Potency,[12],inactive
same,Potency,[13],inactive
same,Potency,[14],10 µM (active)
same,outcome,[15],inactive
same,outcome,[16],inactive
same,activation,[17],0.125% (inactive)
same,outcome,[18],inactive
same,Potency,[19],inactive
COc1c2c(nc3ccccc13)OC(C(C)(O)CO)C2 (configuration not stated),outcome,[1],inactive
same,"activity change, negative = inhibition",[2],1.22% (inactive)
same,max response,[2]; [21],-18%
same,max response,[2]; [22],-12.2%
same,Potency,[3],inactive
same,Potency,[4],inactive
same,outcome,[5],inactive
same,Potency,[6],inactive
same,Potency,[7],inactive
same,Potency,[8],inactive
same,Potency,[20],inactive
same,outcome,[9],inactive
same,Potency,[10],inactive
same,outcome,[11],inactive
same,Potency,[12],inactive
same,Potency,[13],inactive
same,Potency,[14],inactive
same,outcome,[15],inactive
same,outcome,[16],inactive
same,activation,[17],0.812% (inactive)
same,outcome,[18],inactive
same,Potency,[19],inactive
N=C(N)SCCc1cccc(CCSC(=N)N)c1,outcome,[1],inactive
same,"activity change, negative = inhibition",[2],1.43% (inactive)
same,max response,[2]; [21],-17.4%
same,max response,[2]; [22],-13.1%
same,Potency,[3],inactive
same,Potency,[4],inactive
same,outcome,[5],inactive
same,Potency,[6],3.16 µM (active)
same,Potency,[7],10 µM (active)
same,Potency,[8],7.08 µM (active)
same,Potency,[20],8.91 µM (active)
same,outcome,[9],inactive
same,Potency,[10],inactive
same,outcome,[11],inactive
same,Potency,[12],13.1 µM (active)
same,Potency,[14],inactive
same,outcome,[15],inactive
same,outcome,[16],inactive
same,activation,[17],0.562% (inactive)
same,outcome,[18],inactive
CSc1nc(N)c2ncn([C@@H]3O[C@H](COP(=O)(O)OP(=O)(O)OP(=O)(O)O)[C@H](O)[C@H]3O)c2n1,outcome,[1],inactive
same,Potency,[3],inactive
same,Potency,[4],inactive
same,outcome,[5],inactive
same,Potency,[7],12.6 µM (active)
same,Potency,[8],inactive
same,outcome,[9],inactive
same,Potency,[10],inactive
same,outcome,[11],inactive
same,Potency,[12],inactive
same,Potency,[13],inactive
same,Potency,[14],inactive
same,outcome,[15],inactive
same,outcome,[16],inactive
same,activation,[17],24.8% (inactive)
same,outcome,[18],inactive
same,Potency,[19],inactive
O=[N+]([O-])c1ccc(CSc2ncnc3c2ncn3[C@@H]2O[C@H](CO)[C@H](O)[C@H]2O)cc1,outcome,[1],inactive
same,Potency,[3],inactive
same,Potency,[4],inactive
same,outcome,[5],inactive
same,Potency,[7],inactive
same,Potency,[10],inactive
same,outcome,[11],inactive
same,Potency,[12],inactive
same,Potency,[13],inactive
same,Potency,[14],inactive
same,outcome,[15],inactive
same,outcome,[16],inactive
same,activation,[17],0.688% (inactive)
same,outcome,[18],inactive
CNCC[C@@H](Oc1ccc(C(F)(F)F)cc1)c1ccccc1,outcome,[1],inactive
same,Potency,[4],inactive
same,outcome,[5],inactive
same,Potency,[10],inactive
same,Potency,[14],inactive
same,outcome,[16],inactive
same,activation,[17],18.7% (inactive)
same,outcome,[18],inactive
CC(O)[C@@H](O)[C@H]1CNc2nc(N)[nH]c(=O)c2N1 (some centres not stated),outcome,[1],inactive
same,Potency,[3],inactive
same,Potency,[4],inactive
same,Potency,[6],inactive
same,Potency,[7],inactive
same,Potency,[8],inactive
same,Potency,[20],inactive
same,Potency,[10],inactive
same,outcome,[11],inactive
same,Potency,[12],inactive
same,Potency,[13],inactive
same,Potency,[14],inactive
same,outcome,[15],inactive
same,outcome,[16],inactive
same,activation,[17],0.0625% (inactive)
same,outcome,[18],inactive
CN(C)C1C(=O)C(C(N)=O)=C(O)[C@@]2(O)C(=O)C3=C(O)c4c(O)ccc(Cl)c4[C@@H](O)C3C[C@@H]12 (some centres not stated),outcome,[1],inactive
same,Potency,[3],inactive
same,Potency,[4],inactive
same,Potency,[6],0.794 µM (active)
same,outcome,[9],inactive
same,Potency,[10],inactive
same,Potency,[12],0.738 µM (active)
same,Potency,[13],6.57 µM (active)
same,Potency,[14],inactive
same,outcome,[15],inactive
same,outcome,[16],inactive
same,activation,[17],1.62% (inactive)
same,outcome,[18],inactive
same,Potency,[19],inactive
OC[C@H]1O[C@@H](n2cnc3c(N[C@H]4CC5CCC4C5)ncnc32)[C@H](O)[C@@H]1O (some centres not stated),outcome,[1],inactive
same,Potency,[3],inactive
same,Potency,[4],inactive
same,outcome,[5],inactive
same,Potency,[6],inactive
same,Potency,[7],inactive
same,Potency,[8],inactive
same,Potency,[20],inactive
same,outcome,[9],inactive
same,Potency,[10],inactive
same,outcome,[11],inactive
same,Potency,[12],inactive
same,Potency,[13],inactive
same,Potency,[14],inactive
same,outcome,[15],inactive
same,outcome,[16],inactive
same,activation,[17],0.875% (inactive)
same,outcome,[18],inactive
same,Potency,[19],inactive
CN1CCc2cc(Cl)c(O)cc2C(c2ccccc2)C1 (configuration not stated),outcome,[1],inactive
same,Potency,[3],inactive
same,Potency,[4],inactive
same,Potency,[6],11.2 µM (active)
same,Potency,[7],12.6 µM (active)
same,Potency,[8],8.91 µM (active)
same,Potency,[20],12.6 µM (active)
same,outcome,[9],inactive
same,Potency,[10],inactive
same,outcome,[11],inactive
same,Potency,[14],inactive
same,outcome,[15],inactive
same,outcome,[16],inactive
same,activation,[17],1.12% (inactive)
same,outcome,[18],inactive
same,Potency,[19],10 µM (active)
